Assay results reported in PubChem BioAssay (NCATS).
Inconclusive results are not listed. Where a call stands in place of a potency, no number is given. Unmarked numbers belong to inactive results. Active and inactive are the calls of the source. Calls follow the shape of the dose curve; as a rule, active = well fitted cell-killing curve with a large enough effect; inconclusive = small, poorly fitted or top-dose-only effect, or effect the other way; inactive = flat fitted curve, though single readings scatter.

What was measured:
Test in all cases: Primary qHTS to identify gynecologic anti-cancer compounds using libraries of approved drugs and bioactive compounds (AID 1345084); also: nearly all actives have a fitted effect of over 55% in size
CAOV3 = details: Gynecologic cancer cell panel viability, ATPlite luminescence, 48 h; series mostly up to 57.5 µM
Summary of the method: (§1)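 Five-point cytotoxicity, 48 h drug exposure at 37 C, 5% CO2, on cells seeded 16 h beforehand. ATP content read by ATPlite luminescence.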

CASKI = details: Gynecologic cancer cell panel viability, ATPlite luminescence, 48 h; series mostly up to 57.5 µM
Summary of the method: as §1

Es-2 = details: Gynecologic cancer cell panel viability, ATPlite luminescence, 48 h; series mostly up to 57.5 µM
Summary of the method: as §1

HeLa = details: Gynecologic cancer cell panel viability, ATPlite luminescence, 48 h; series mostly up to 57.5 µM
Summary of the method: as §1

Hek293T = details: Gynecologic cancer cell panel viability, ATPlite luminescence, 48 h, control line for the selectivity index; series mostly up to 57.5 µM
Summary of the method: as §1
Potency is read from the fitted curve at half-maximal effect.

| Compound | Potency (CAOV3) | Potency (CASKI) | Potency (Es-2) | Potency (HeLa) | Potency (Hek293T) |
| --- | --- | --- | --- | --- | --- |
| C=CC(=O)Nc1cc(Nc2nccc(-c3c[nH]c4ccccc34)n2)c(OC)cc1N(C)CCN(C)C | 28.2 µM (active) | 28.2 µM (active) | 20 µM (active) | 15.8 µM (active) |  |
| O=C(NCc1ccc(S(=O)(=O)c2cc(F)cc(F)c2)cc1)c1ccc2nccn2c1 | 0.316 µM (active) |  |  |  |  |
| Cc1cc(-c2cc(O)ccc2Cl)cc2nnc(Nc3ccc(OCCN4CCCC4)cc3)nc12 | 11.2 µM (active) |  |  |  |  |
| O=S(=O)(c1ccccc1)c1cnc2c(N3CCNCC3)cccc2c1 | inactive | inactive | inactive | inactive | inactive |
| COc1ccc(-c2cnc(-c3cccc4c3-c3ccccc3C4=O)o2)cc1 | inactive |  | 0.158 µM (active) | 0.199 µM (active) |  |
| CCN1CCN(Cc2ccc(NC(=O)c3ccc(C)c(NC(=O)c4cncc(-c5cccs5)c4)c3)cc2C(F)(F)F)CC1 | 10 µM (active) | 10 µM (active) | 2.82 µM (active) |  |  |
| NC(=O)c1cccc2cn(-c3ccc(C4CCCNC4)cc3)nc12 (centres undefined) | inactive | inactive |  | inactive | inactive |
| CN[C@H](C(=O)N[C@H](C(=O)N(C)[C@H](/C=C(\C)C(=O)O)C(C)C)C(C)(C)C)C(C)(C)c1ccccc1 | inactive |  |  |  |  |
| Cc1nc(Nc2n[nH]c3c2CN(C(=O)NC(CN(C)C)c2ccccc2)C3(C)C)c2sccc2n1 (centres undefined) | 1.41 µM (active) | 3.98 µM (active) | 7.94 µM (active) | 10 µM (active) | 7.94 µM (active) |
| CC(C)c1cc(CNc2nc(Nc3cc(C4CC4)[nH]n3)cc(N3CCN(C)CC3)n2)on1 | 0.282 µM (active) | 2.82 µM (active) | 7.94 µM (active) | 0.251 µM (active) | 2 µM (active) |
| Cn1nnc(-c2ccc(-c3ccc(N4C[C@H](COP(=O)(O)O)OC4=O)cc3F)cn2)n1 | inactive | 12.6 µM (active) |  |  |  |
| COc1ncc(Nc2ncc([C@@H](C)N3CCN(S(C)(=O)=O)CC3)cc2-c2nc(C)nc(N)n2)cc1F | inactive | 0.398 µM (active) | inactive | inactive | 1.26 µM (active) |
| Cc1onc(C(=O)N2CCN(C(c3ccc(Cl)cc3)c3ccc(Cl)cc3)CC2)c1[N+](=O)[O-] | 2.24 µM (active) | inactive | 1 µM (active) | inactive | inactive |
| COc1cc(N2CCC(N3CCN(C)CC3)CC2)ccc1Nc1ncc(Cl)c(-c2c[nH]c3ccccc23)n1 | 11.2 µM (active) | 8.91 µM (active) | inactive | 8.91 µM (active) |  |
| COc1ccc(F)cc1-c1cc(NC(=O)[C@@H]2CCCNC2)ncc1Cl | inactive | 0.891 µM (active) | 0.794 µM (active) | 0.708 µM (active) | 0.398 µM (active) |
| COc1ccc(C(=O)Nc2ncc(-c3ccc(C(=O)O)cc3)s2)cc1 | 6.31 µM (active) | 17.8 µM (active) | 31.6 µM (active) | 7.08 µM (active) |  |
| Cc1ccc(C(=O)Nc2noc3ccccc23)cc1 | 15.8 µM (active) | 22.4 µM (active) | 15.8 µM (active) | 22.4 µM (active) | 15.8 µM (active) |
| CNC(=O)c1cc(Oc2ccc3nc(N[C@@H]4CCCC[C@H]4O)sc3c2)ccn1 | inactive | inactive |  |  | inactive |
| O=C1N=C(N2CCOCC2)CN1c1ccc(Cl)cc1 | inactive | inactive | inactive | inactive | inactive |

| Compound | Potency (CAOV3) | Potency (CASKI) | Potency (Es-2) | Potency (HeLa) | Potency (Hek293T) |
| --- | --- | --- | --- | --- | --- |
| Cc1cccc(/C=N/Nc2cc(N3CCOCC3)n3nc(-c4ccncc4)cc3n2)c1 | 8.91 µM (active) |  |  |  |  |
| CCC(C)C(=O)OC1CC(O)C23C4OCC5(C(O)CC2C1(C)C(O)O4)C3C(=O)C(O)C1(C)C(O)(c2ccoc2)CC2OC251 (centres undefined) | 3.98 µM (active) | inactive | 8.91 µM (active) |  |  |
| CC(C)CCC[C@@H](C)[C@H]1CC[C@H]2[C@@H]3CC(=O)[C@H]4C[C@@H](O)CC[C@]4(C)[C@H]3CC[C@]12C | inactive | inactive | inactive | inactive | inactive |
| CCN(CC)CCN(Cc1ccc(-c2ccc(C(F)(F)F)cc2)cc1)C(=O)Cn1c(SCc2ccc(F)cc2)nc(=O)c2c1CCC2 | 12.6 µM (active) | 25.1 µM (active) |  |  |  |
| Cc1ccc(C(=O)N(CCCN)C(c2nc3cc(Cl)ccc3c(=O)n2Cc2ccccc2)C(C)C)cc1 (centres undefined) | 25.1 µM (active) | 25.1 µM (active) |  |  |  |
| C=CC(=O)Nc1cc(Nc2ncc(Cl)c(-c3c[nH]c4ccccc34)n2)c(OC)cc1N(C)CCN(C)C | 17.8 µM (active) | 2.24 µM (active) |  | 12.6 µM (active) | 11.2 µM (active) |
| CC(=O)c1cc(C(=O)N[C@@H](C)Cn2ccc(-c3ccc(C#N)c(Cl)c3)n2)[nH]n1 | inactive | inactive | inactive | inactive |  |
| CC1=C(C(=O)OCc2ccccc2)C(c2ccc(-c3ccccc3)cc2)NC(=O)N1CCCCCC(=O)O (centres undefined) | inactive | inactive | inactive | inactive | inactive |
| CNC(=O)c1ccccc1Nc1nc(Nc2ccc3c(c2OC)CCCC(N2CCN(CCO)CC2)C3)ncc1Cl (centres undefined) | 10 µM (active) | 17.8 µM (active) |  |  |  |
| CC(O)c1cc(C(=O)N[C@@H](C)Cn2ccc(-c3ccc(C#N)c(Cl)c3)n2)n[nH]1 (some centres undefined) | inactive |  |  |  |  |
| CC(C)c1cc(C(=O)N2CC[C@H](NC(=O)C3CC3)C2)n[nH]1 | inactive | inactive | inactive | inactive | inactive |
| CC[C@]1(O)CC2CN(CCc3c([nH]c4ccccc34)[C@@](C(=O)OC)(c3cc4c(cc3OC)N(C=O)[C@H]3[C@@](O)(C(=O)OC)[C@H](OC(C)=O)[C@]5(CC)C=CCN6CC[C@]43[C@@H]65)C2)C1 (some centres undefined) | inactive | 0.0891 µM (active) | 0.447 µM (active) | 0.282 µM (active) |  |
| CCC1C(=O)OC23C=C[C@@H]4C(C(=O)O)=CO[C@H](O[C@@H]12)[C@@H]43 (some centres undefined) | inactive | inactive | inactive | inactive | inactive |
| CC1(CCOC2OC(CO)C(O)C(O)C2O)CCC23OC2(C1)C(O)CC1C(C)(C(=O)O)CCCC13C (centres undefined) | inactive | inactive | inactive | inactive | inactive |
| COc1cc(N2CCOCC2)ccc1Nc1ncc(Cl)c(Nc2ccccc2NS(C)(=O)=O)n1 | 3.55 µM (active) | 8.91 µM (active) |  | 3.16 µM (active) |  |
| CN1CCN(C2CCC(n3cc(-c4ccc(Oc5ccccc5)cc4)c4c(N)ncnc43)CC2)CC1 (centres undefined) | 28.2 µM (active) | 15.8 µM (active) |  | 22.4 µM (active) | inactive |
| CCC1=CC2CN(C1)Cc1c([nH]c3ccccc13)[C@@](C(=O)OC)(c1cc3c(cc1OC)N(C)[C@H]1[C@@](O)(C(=O)OC)[C@H](OC(C)=O)[C@]4(CC)C=CCN5CC[C@]31[C@@H]54)C2 (some centres undefined) | inactive | inactive | 0.282 µM (active) | 0.126 µM (active) |  |
| O=C(O)c1cc2cccc([N+](=O)[O-])c2[nH]1 | inactive | inactive | inactive | inactive | inactive |
